Results from PubChem BioAssay AID677 (Vanderbilt High Throughput Screening Facility, 2007).
Hit rate of the full screen: of about 1,700 compounds, about 720 (42%) were called active. The set was probably picked from earlier hits. Not all results are given here. Values without a mark were called inactive.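 The calls were made as follows: active = calcium response below the same-plate mean of wells given acetylcholine alone at its 80%-effect dose, minus 3 SD; inactive = the rest.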

The compounds below were run against Muscarinic acetylcholine receptor M1 (Rattus norvegicus) (UniProt P08482) (assay: blockers of ACh-evoked M1 calcium signal – CHO cells, Fluo-4 calcium, duplicate, confirmation (AID 677;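 also: raw fluorescence intensity difference in arbitrary instrument units and not normalized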)). Details: ACh EC80 antagonism, at 10 µM, hits give low values.
Muscarinic acetylcholine receptor M1 (Rattus norvegicus), sequence (P08482 whole entry, looked up): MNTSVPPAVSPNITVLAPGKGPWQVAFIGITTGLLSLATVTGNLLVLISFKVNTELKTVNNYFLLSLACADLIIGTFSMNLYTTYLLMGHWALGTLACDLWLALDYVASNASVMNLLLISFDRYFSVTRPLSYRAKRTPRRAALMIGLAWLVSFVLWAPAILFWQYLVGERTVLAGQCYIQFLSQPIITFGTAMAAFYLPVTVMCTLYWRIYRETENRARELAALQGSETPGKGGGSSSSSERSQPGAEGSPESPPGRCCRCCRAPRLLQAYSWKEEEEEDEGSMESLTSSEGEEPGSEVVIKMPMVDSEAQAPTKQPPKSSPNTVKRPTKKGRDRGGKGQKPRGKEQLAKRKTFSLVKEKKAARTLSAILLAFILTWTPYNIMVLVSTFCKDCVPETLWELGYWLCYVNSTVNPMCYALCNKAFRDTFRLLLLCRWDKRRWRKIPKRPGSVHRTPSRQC
For `Cc1cccc(N2CCN(Cc3c(C)n(C)n(-c4ccccc4)c3=O)CC2)c1C`, the calcium response (max-min fluorescence) was 413 (active). With `O=C(Nc1ccncc1)c1c(F)cccc1F` the calcium response (max-min fluorescence) was 653. `CCOC(=O)N1CCN(S(=O)(=O)c2cc(Br)cc3c2N(C(=O)C2CC2)CC3)CC1` gave a calcium response (max-min fluorescence) of 646. `CCOC(=O)c1c(-c2ccc(C)cc2C)csc1NC(=O)CSc1nnnn1C` was tested, and the calcium response (max-min fluorescence) was 519. `CCOC(=O)c1[nH]c2ccc(OC)cc2c1NC(=O)CCN1CCN(Cc2ccccc2)CC1` was tested, and the calcium response (max-min fluorescence) was 218 (active). For `c1ccc(-c2cc(-c3nnc4sc(-c5ccccn5)nn34)[nH]n2)cc1`, the calcium response (max-min fluorescence) was 437 (active). In the case of `Cc1ccc(-c2noc(CCC(=O)Nc3ccccc3N3CCN(C)CC3)n2)cc1`, the calcium response (max-min fluorescence) is reported as 535 (active). For `CN(C)[C@@H]1C(=O)C(C(N)=O)=C(O)[C@@]2(O)C(=O)C3=C(O)c4c(O)ccc(Cl)c4[C@@H](O)[C@H]3C[C@@H]12`, the calcium response (max-min fluorescence) was 610. `COc1cccc2sc(Nc3nc(C)c(C(C)=O)s3)nc12` was tested, and the calcium response (max-min fluorescence) was 507. With `CCOC(=O)N1CCN(C(=O)C2CCCN(c3ncnc4c3sc3cccc(F)c34)C2)CC1` (stereo not given) the calcium response (max-min fluorescence) was 126 (active). `CCC/C(O)=C1\C(=O)CC(C)(C)CC1=Nc1ccccc1OC` showed a calcium response (max-min fluorescence) of 647. With `COc1ccc(CCn2c(=N)c(C(=O)NCc3ccco3)cc3c(=O)n4cccc(C)c4nc32)cc1` the calcium response (max-min fluorescence) was 489. For `CCOC(=O)Nc1ccc2c(c1)N(C(=O)CN1CCN3CCCC3C1)c1ccccc1CC2` (stereo not given), the calcium response (max-min fluorescence) was 476 (active). For `O=C(C(c1ccccc1)c1ccccc1)N1CCN(CC(O)COc2ccccc2)CC1` (stereo not given), the calcium response (max-min fluorescence) was 490 (active). Compound `O=C(c1ccco1)N1CCN=C1SCc1cccc(Cl)c1` has a calcium response (max-min fluorescence) of 602. With `COc1cc(Cl)c(C)cc1NC(=O)CSc1nnc(-c2ccco2)n1CC(C)C` the calcium response (max-min fluorescence) was 533. `CCOC(=O)N1CCN(CC(=O)Nc2cc(C)nn2-c2nc3ccccc3s2)CC1` gave a calcium response (max-min fluorescence) of 645. In the case of `COC(=O)c1ccc(NC(=O)CN(c2ccc(C)cc2)S(=O)(=O)c2c(C)n[nH]c2C)cc1`, the calcium response (max-min fluorescence) is reported as 538. In the case of `CCC(=O)c1ccc(OCC(O)CN2CCN(c3cccc(C(F)(F)F)c3)CC2)cc1` (stereo not given), the calcium response (max-min fluorescence) is reported as 531. `CCC(C)(NC(=O)c1ccccn1)C(=O)NC1CCCCC1` (stereo not given) was tested, and the calcium response (max-min fluorescence) was 623. `CCCCCOC(=O)NCCOC(=O)Nc1ccc(C(=O)OCC)cc1` gave a calcium response (max-min fluorescence) of 655. Work on `CCCCN(CCCC)C(=O)CCS(=O)(=O)c1ccc2c(c1)n(C)c(=O)c(=O)n2C` yielded a calcium response (max-min fluorescence) of 581. For `CSc1nnc2c(n1)OC(c1ccsc1)N(C(C)=O)c1ccccc1-2` (stereo not given), the calcium response (max-min fluorescence) was 250 (active). With `CCOC(=O)C1CCN(Cc2coc3ccc(Cl)cc3c2=O)CC1` the calcium response (max-min fluorescence) was 351 (active). `O=C(Cc1cccs1)N1CCCC(c2nc(-c3ccc(S(=O)(=O)N4CCCC4)cc3)no2)C1` (stereo not given) was tested, and the calcium response (max-min fluorescence) was 457 (active). Compound `COC(=O)c1ccc(C2C3=C(Nc4nnnn42)c2ccccc2OC3)cc1` (stereo not given) has a calcium response (max-min fluorescence) of 596. For `O=C(c1ccc(-n2cnnn2)cc1)N1CCN(C(c2ccccc2)c2ccccc2)CC1`, the calcium response (max-min fluorescence) was 100 (active). In the case of `CCN(CCCCOC(=O)c1ccc(OC)c(OC)c1)C(C)Cc1ccc(OC)cc1` (stereo not given), the calcium response (max-min fluorescence) is reported as 18.8 (active). `Cc1ccc(-c2csc3nnc(SCC(=O)NCc4ccco4)n23)cc1` was tested, and the calcium response (max-min fluorescence) was 620. With `CN1CCN(c2ccc(NC(=O)COc3ccc(Cl)cc3Cl)cc2)CC1` the calcium response (max-min fluorescence) was 339 (active). For `CCOC(=O)C1=C(CC)Nc2ccccc2N=C1NC(=O)c1cccc(S(=O)(=O)N2CCCC2)c1`, the calcium response (max-min fluorescence) was 466 (active). For `CCC1(C)Cc2c(sc3nc4n(c(=O)c23)CCCS4)CO1` (stereo not given), the calcium response (max-min fluorescence) was 471. `COC(CCN(C)C)(c1ccccc1)c1ccccc1` was tested, and the calcium response (max-min fluorescence) was 226 (active). `CC1CCCC(C)N1CCCNC(=O)c1cc2c(=O)n(C)c3ccccc3c2n1C` (stereo not given) was tested, and the calcium response (max-min fluorescence) was 487. In the case of `Cc1ccsc1-c1nc(CSCC(=O)NCCN2CCCC2)c(C)o1`, the calcium response (max-min fluorescence) is reported as 379 (active). `COCCN(C(=O)CCC(=O)Nc1ccccn1)C(C(=O)NCCC(C)C)c1ccc(OC)cc1` (stereo not given) showed a calcium response (max-min fluorescence) of 575. For `O=C(C(NS(=O)(=O)c1cccc2nsnc12)c1ccccc1)N1CCN(c2ccccn2)CC1` (stereo not given), the calcium response (max-min fluorescence) was 430 (active). For `O=C(NCC(F)(F)F)Nc1nnc(C(F)(F)F)s1`, the calcium response (max-min fluorescence) was 552. `O=C(CCN1C(=O)COc2ccccc21)NCCCN1CCN(c2ccc(F)cc2)CC1` was tested, and the calcium response (max-min fluorescence) was 484. With `Cn1c(CCN2CCCCCC2)nc2cc(NC(=O)Nc3ccccc3)ccc21` the calcium response (max-min fluorescence) was 252 (active). Compound `COc1ccccc1OCCOc1ccc(/C=N/n2cnnc2)cc1` has a calcium response (max-min fluorescence) of 587. For `O=C1NC(Nc2nc3ccccc3s2)(C(F)(F)F)C(=O)N1C1CCCCC1` (stereo not given), the calcium response (max-min fluorescence) was 339 (active). With `C=CCSc1nc2ccccc2[nH]1` the calcium response (max-min fluorescence) was 649. For `CCCCN(C)C(=O)c1ccc2c(c1)N(CC)C(=O)c1ccccc1S2(=O)=O`, the calcium response (max-min fluorescence) was 320 (active). In the case of `Cc1ccccc1C(OCC(O)CN1CCCCC1CCO)c1ccccc1` (stereo not given), the calcium response (max-min fluorescence) is reported as 337 (active). In the case of `CCOC(=O)N1CCN(C(=O)C2CCN(c3ncnc4c3sc3cccc(F)c34)CC2)CC1`, the calcium response (max-min fluorescence) is reported as 468 (active). In the case of `Cc1nc2ccccc2c2oc(C(=O)NCCCN3CCC(C)CC3)cc12`, the calcium response (max-min fluorescence) is reported as 498 (active). In the case of `CN(C)CCOC(=O)C(c1ccccc1)C1(O)CCCC1` (stereo not given), the calcium response (max-min fluorescence) is reported as 17.7 (active). Compound `COc1ccc(-c2noc(CN(C)S(=O)(=O)c3ccc(C)cc3)n2)cc1` has a calcium response (max-min fluorescence) of 520. `CC1(C)Cc2c(sc3nc4n(c(=N)c23)CCCCC4)CO1` showed a calcium response (max-min fluorescence) of 398. With `CC(C)(C)n1nnnc1C(c1cccs1)N(Cc1cccnc1)CC1CCCO1` (stereo not given) the calcium response (max-min fluorescence) was 380 (active). `C=CCn1c(=S)[nH]c2nc3c(cc2c1=O)COC(C)(C)C3` showed a calcium response (max-min fluorescence) of 521. In the case of `COc1cc(OC)c(C(=O)NC2CC(C)(C)NC(C)(C)C2)cc1OC`, the calcium response (max-min fluorescence) is reported as 510. In the case of `COc1cccc(OCCOc2cccc(/C=N/n3cnnc3)c2)c1`, the calcium response (max-min fluorescence) is reported as 588. In the case of `COc1ccc(S(=O)(=O)Nc2ccc3c(c2)OCO3)cc1Cl`, the calcium response (max-min fluorescence) is reported as 516. In the case of `CN1CCN(CC(=O)Nc2sc3c(c2C#N)CCC(C(C)(C)C)C3)CC1` (stereo not given), the calcium response (max-min fluorescence) is reported as 551. In the case of `CCN1CCN(c2c(Cl)cccc2NC(=O)c2ccc(Br)o2)CC1`, the calcium response (max-min fluorescence) is reported as 179 (active). In the case of `O=C(NCCCN1CCCCCC1)C1CC(=O)N(C2CCCC2)C1` (stereo not given), the calcium response (max-min fluorescence) is reported as 430 (active). With `N#CC(C(=O)c1ccc(S(=O)(=O)N2CCCCCC2)cc1)c1nc2ccccc2[nH]1` (stereo not given) the calcium response (max-min fluorescence) was 689. For `CCC(C(=O)OCCN(CC)CC)c1ccccc1` (stereo not given), the calcium response (max-min fluorescence) was 24 (active). Work on `C=C(C)Cn1c(N2CCCC2)nc2c1c(=O)[nH]c(=O)n2C` yielded a calcium response (max-min fluorescence) of 505. `CC12CN(Cc3ccccc3)CC(C)(CN(Cc3ccccc3)C1)C2=NO` was tested, and the calcium response (max-min fluorescence) was 113 (active). Compound `O=S(=O)(CCc1nc2ccccc2o1)c1ccc(Cl)cc1` has a calcium response (max-min fluorescence) of 608. With `O=S(=O)(c1ccc(OCC(O)CN2CCN(c3ccccc3Cl)CC2)cc1)N1CCOCC1` (stereo not given) the calcium response (max-min fluorescence) was 515 (active). Compound `CCN1C(=O)/C(=C2\SC(N3CCCCC3)=NC2=O)c2ccccc21` has a calcium response (max-min fluorescence) of 460. `O=C(NC1=NCCS1)c1ccc(Cl)s1` was tested, and the calcium response (max-min fluorescence) was 680. For `CCCCOc1ccc(C(C)(O)CCN2CCOCC2)cc1` (stereo not given), the calcium response (max-min fluorescence) was 448 (active). `CC1(C)CN=C(N2CCN(c3ncnc4sc5c(c34)CCCC5)CC2)S1` was tested, and the calcium response (max-min fluorescence) was 344 (active). Work on `COc1ccc(-c2nnn(Cc3nc(N)nc(N4CCCCC4)n3)n2)cc1` yielded a calcium response (max-min fluorescence) of 539. `CCn1c(=N)n(CC(=O)c2cccc(OC)c2)c2ccccc21` was tested, and the calcium response (max-min fluorescence) was 447 (active). `CC1=Nn2c(nnc2-c2ccccc2)SC1` was tested, and the calcium response (max-min fluorescence) was 675. With `Cc1cc(C)n(-c2nc(SCC(=O)N3CCCC3)c3c4c(sc3n2)CCCC4)n1` the calcium response (max-min fluorescence) was 466. `CCOc1ccccc1C(=O)NCCCn1ccnc1` was tested, and the calcium response (max-min fluorescence) was 665. `Cc1c(C)c2cc3c4c(oc3c(C)c2oc1=O)CCCC4` showed a calcium response (max-min fluorescence) of 548. `O=C(CCCN1C(=O)CSc2ncccc21)N1CCN(c2cccc(C(F)(F)F)c2)CC1` was tested, and the calcium response (max-min fluorescence) was 462 (active). With `COCCn1c(SCC(=O)Nc2cc(Cl)ccc2OC)nc2c(c1=O)SC(C)C2` (stereo not given) the calcium response (max-min fluorescence) was 596. Work on `CCOC(=O)c1c(NC(=O)CSc2nnc(CN3CCOCC3)n2C)sc2c1CCCC2` yielded a calcium response (max-min fluorescence) of 535. With `Cc1nc2c(-c3ccc(F)cc3)c(C)nn2c(C)c1CCC(=O)N1CCN(c2ccccn2)CC1` the calcium response (max-min fluorescence) was 512 (active). For `CCn1c(=O)cc(OCC(=O)NCCCN2CCN(c3cccc(Cl)c3)CC2)c2ccccc21`, the calcium response (max-min fluorescence) was 499 (active). Compound `O=C(c1ccc(S(=O)(=O)N2CCOCC2)cc1)N1CCN(c2ccccc2)CC1` has a calcium response (max-min fluorescence) of 556.
